# Source: PubChem
# INS-1E GSIS act = primary screen for activators of insulin secretion dependent on glucose, INS-1E cells, GLuc reporter luminescence; INS-1E GLuc reporter insulin secretion, 2-3 h; activation, % at 16.6 µM; 0.61% of 370,000 active; AID 743287;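 active = lowest replicate activation of at least 40%, so every replicate reaches that level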
# PGC1a acetyl inh = PGC1a acetylation modulation, inhibitor mode; U2OS PGC1a acetylation, AlphaScreen anti-acetyl-lysine; with virally co-expressed GCN5 acetyltransferase; inhibition, % at 15.6 µM; 0.17% of 350,000 active; AID 651687;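 active = every replicate shows inhibition of at least 40%; inconclusive = mean inhibition at least 40% but some replicate below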
# NSD2 HMT inh = inhibitors of human histone methyltransferase NSD2; NSD2 peptide methylation, AlphaScreen, 120 min; 0.54% of 310,000 active; inhibition, % at 12.5 µM; AID 743445; in the data active = inhibition above about 50%
# Target sequence (O96028 whole entry, looked up): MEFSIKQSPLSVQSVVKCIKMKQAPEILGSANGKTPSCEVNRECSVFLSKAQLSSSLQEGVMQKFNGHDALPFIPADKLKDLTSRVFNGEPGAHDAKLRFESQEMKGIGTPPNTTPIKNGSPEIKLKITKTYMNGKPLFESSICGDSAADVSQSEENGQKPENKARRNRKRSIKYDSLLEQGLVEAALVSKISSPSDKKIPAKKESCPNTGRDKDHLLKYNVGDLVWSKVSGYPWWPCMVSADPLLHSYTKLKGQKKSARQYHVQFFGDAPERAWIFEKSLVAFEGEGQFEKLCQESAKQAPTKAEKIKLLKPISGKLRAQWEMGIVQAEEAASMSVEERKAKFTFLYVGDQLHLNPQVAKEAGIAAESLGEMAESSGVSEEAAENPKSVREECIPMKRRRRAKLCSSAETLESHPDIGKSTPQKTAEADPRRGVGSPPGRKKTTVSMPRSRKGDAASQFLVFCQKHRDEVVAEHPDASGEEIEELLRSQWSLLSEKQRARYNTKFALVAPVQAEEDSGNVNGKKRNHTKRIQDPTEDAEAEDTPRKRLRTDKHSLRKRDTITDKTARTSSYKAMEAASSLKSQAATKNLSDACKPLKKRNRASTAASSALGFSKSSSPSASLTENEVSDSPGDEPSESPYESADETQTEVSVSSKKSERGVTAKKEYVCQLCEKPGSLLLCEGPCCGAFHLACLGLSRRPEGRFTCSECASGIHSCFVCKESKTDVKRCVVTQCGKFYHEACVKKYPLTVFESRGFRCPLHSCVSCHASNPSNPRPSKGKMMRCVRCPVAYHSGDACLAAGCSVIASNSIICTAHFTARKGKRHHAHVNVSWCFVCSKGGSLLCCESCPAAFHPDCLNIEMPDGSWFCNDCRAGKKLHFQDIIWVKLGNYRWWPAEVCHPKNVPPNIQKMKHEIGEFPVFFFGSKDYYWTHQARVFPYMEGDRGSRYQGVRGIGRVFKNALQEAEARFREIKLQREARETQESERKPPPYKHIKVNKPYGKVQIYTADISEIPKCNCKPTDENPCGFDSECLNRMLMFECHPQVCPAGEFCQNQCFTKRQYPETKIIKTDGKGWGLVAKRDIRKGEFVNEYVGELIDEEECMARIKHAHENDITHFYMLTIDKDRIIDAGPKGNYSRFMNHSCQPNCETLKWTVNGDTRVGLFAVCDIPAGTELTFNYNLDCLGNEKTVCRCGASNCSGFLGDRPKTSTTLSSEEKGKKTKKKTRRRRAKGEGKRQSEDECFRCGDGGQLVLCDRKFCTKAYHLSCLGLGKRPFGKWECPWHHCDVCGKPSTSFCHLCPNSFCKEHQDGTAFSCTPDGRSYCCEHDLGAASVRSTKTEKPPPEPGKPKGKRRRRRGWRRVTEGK
# MLL AF4-AF9 inh = inhibitors of human MLL-AF4/AF9 interaction; 0.47% of 350,000 active; P42568; inhibition, % at 10 µM; AlphaScreen, biotin-AF4 peptide binding to FLAG-AF9;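 active = every replicate reaching a set inhibition limit, whatever the replicate mean, cut at about 25% in these data; inconclusive = mean inhibition reaches that limit but some replicates miss it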
# HIV Env fusion = blocks HIV Env-driven cell-cell fusion | HeLa-JRFL Env/CEM21 cell fusion, luciferase | 1.1% of 360,000 active | inhibition, % at 12.3 µM | AID 651610;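 active = mean replicate inhibition score of at least 50 and every replicate individually at or above 50; inconclusive = only one of the two criteria met; inactive = mean below 50 and not all replicates reaching 50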
# Numbers stand for hits; - = inactive; ? = inconclusive; . = no result given; [ ] = another dose, or the depositor's remark. Only some compounds are listed: those with a hit (about 2.1% of all), similar ones and a draw of the others.
SMILES,INS-1E GSIS act,PGC1a acetyl inh,NSD2 HMT inh,MLL AF4-AF9 inh,HIV Env fusion
O=C(OC1CCOC1=O)c1cc(-c2ccc(Cl)cc2)nc2ccccc12 (centres undefined),55.7,-,-,-,-
Cc1ccc(S(=O)(=O)N(C)C[C@@H]2Oc3ccc(NS(=O)(=O)c4c(C)noc4C)cc3CC(=O)N([C@@H](C)CO)C[C@H]2C)cc1,-,-,.,-,-
O=C(NNS(=O)(=O)c1ccc(F)cc1F)C1Cc2c(ccc3ccccc23)O1 (centres undefined),.,-,-,.,97
Clc1ccc(N=NN2CCOCC2)cc1,-,.,-,-,-
O=C(CSc1nnc2c(Cl)cc(C(F)(F)F)cn12)N(Cc1ccccc1)Cc1ccccc1,-,.,-,.,-
CCCCn1c2c(c(=N)c3c1CCC3)CCC2,-,.,-,.,.
CN(C)CCOc1ccc2c(c1)C(=O)C(=Cc1ncc([N+](=O)[O-])n1C)C2,.,93,-,-,-
COCCCNc1nc2ccccc2nc1NS(=O)(=O)c1cccc(C)c1,-,-,-,-,-
CCN(CC)c1ccc(NC(=O)Nc2ccccc2)cc1,-,-,-,25.4,-
CCOC(=O)Cc1csc(NC(=O)NC2(C(F)(F)F)Oc3cc(Cl)c(Cl)cc3O2)n1,.,-,-,.,.
COc1ccc(CCNC(=O)CCCn2nc(C)c([N+](=O)[O-])c2C)cc1OC,-,-,-,-,-
CC1CCC2(CC1)NC(=O)N(CC(=O)Nc1ccc3[nH]c(=O)[nH]c3c1)C2=O (centres undefined),-,-,-,-,-
O=[N+]([O-])c1cc(Br)c(OCc2nnc(-c3ccccc3)o2)c(Br)c1,-,-,-,-,-
O=S(=O)(c1ccc(F)cc1)c1nc(-c2ccco2)oc1Nc1ccccc1,-,-,-,-,66
CC1(C(=O)NCc2ccccc2)CN(S(C)(=O)=O)CC(=O)N1Cc1cccc(C(F)(F)F)c1 (centres undefined),-,.,.,-,-
CC[C@@]12C(=O)N(c3ccc(OC)cc3)C(=O)N1[C@H](c1ccc(Cl)cc1)[C@@H]1C(=O)N(C3CCCCC3)C(=O)[C@@H]12,-,-,.,-,87
CCN1C(=O)[C@H]2[C@H]3CN=C(SCc4ccc(C#N)cc4)N3[C@@](Cc3ccccc3)(C(=O)OC)[C@H]2C1=O,-,-,.,-,-
C=CCn1c(-c2ccc(OC)cc2)csc1=Nc1c(C)n(C)n(-c2ccccc2)c1=O,.,-,-,.,.
CCn1c(C)cc(C(=O)CN2C(=O)c3ccccc3S2(=O)=O)c1C,-,.,-,-,98.5
CN1c2ccccc2N(C)C1(C)c1cccc2ccccc12,-,.,-,.,-
O=C(NCCC1=CCCCC1)c1ccc(F)c(S(=O)(=O)N2CCOCC2)c1,.,-,-,.,.
CC1COCC(C)N1C1=C(Cl)C(=O)c2ccccc2C1=O (centres undefined),-,-,107,27,-
O=C(NCCNS(=O)(=O)c1ccc(Cl)cc1)c1cc(OCC(F)(F)F)ccc1OCC(F)(F)F,.,-,-,.,125
O=C(NCCCc1nc2ccccc2[nH]1)c1ccco1,-,.,-,-,84
O=C(NCC(c1ccco1)N1CCCCC1)c1cccc(NS(=O)(=O)c2ccc(Br)cc2)c1 (centres undefined),-,.,-,-,-
SMILES,INS-1E GSIS act,PGC1a acetyl inh,NSD2 HMT inh,MLL AF4-AF9 inh,HIV Env fusion
Cc1ccc(C(=O)Oc2ccc(-c3nccc(-c4ccccn4)n3)cc2)cc1,56.4,-,-,.,.
O=C(O)CSCC(=O)Nc1ccc(C2CCCCC2)cc1,-,-,-,.,97.9
Cc1[nH]nc(C(F)(F)F)c1N=NN1CCOCC1,148.2,-,-,-,-
O=C(CCC1CCCN(C(=O)c2cc(C3CC3)[nH]n2)C1)N1CCN(c2ccccn2)CC1 (centres undefined),-,98,.,-,-
CCC1CCCCN1S(=O)(=O)c1ccc(NC(=O)c2ccncc2)cc1 (centres undefined),-,.,-,-,63
Nn1c(SCC(=O)Nc2ccccc2-c2ccccc2)nnc1-c1n[nH]c2c1CCC2,.,.,-,.,.
C=CCN=C1CCCc2c1[nH]c1ccc(C)cc21,-,-,-,-,62.2
C/C(=N\NC(=O)CC1N=C(Cc2ccccc2)NNC1=O)c1ccc(Cl)cc1Cl (centres undefined),142,.,-,.,.
Cn1c(CSCc2ccc(F)cc2)nnc1SCC(=O)Nc1nccs1,.,-,-,.,-
C[C@@H]1CN([C@H](C)CO)C(=O)c2cc(NS(=O)(=O)c3ccc(F)cc3)ccc2O[C@@H]1CN(C)Cc1ccc(-c2ccccc2)cc1,-,-,.,-,.
Cc1ccc(-n2c(SCC(=O)Nc3nccs3)nc3c(c2=O)SCC3)cc1,82,-,.,.,-
CCOc1ccc(-c2nc(CSc3nnc(N)s3)cs2)cc1OC,57,-,-,.,.
O=C(c1cc(-c2ccc(Cl)cc2Cl)on1)N1CCN(C(=O)c2ccco2)CC1,.,-,-,.,.
CCN(CC)c1ccc(/C=C/c2cccc[n+]2C)c(OC)c1,-,.,.,-,-
Cn1c(N)c(C(c2ccccc2)c2c(N)n(C)c(=O)n(C)c2=O)c(=O)n(C)c1=O,41,.,-,.,.
O=c1c2ccccc2sn1-c1ccccc1,256,-,-,.,-
CC#C[C@]1(O)CC[C@H]2[C@@H]3CCC4=CC(=O)CCC4=C3[C@@H](c3ccc(N(C)C)cc3)C[C@@]21C,.,-,.,33,-
O=C(O)/C=C/c1cnc[nH]1,-,106,.,-,.
N#Cc1ccccc1N/C=C/C(=O)c1ccc(Cl)cc1,-,-,-,-,-
O=C(COc1ccc(Cl)cc1)NCCS(=O)(=O)N1CCN(c2ccccc2F)CC1,41,-,-,-,-
CC1CN(S(=O)(=O)c2ccc(C(=O)Nc3nc(-c4cc5ccccc5o4)cs3)cc2)CC(C)O1 (centres undefined),-,.,-,-,-
COc1ccc(S(=O)(=O)N(C)C[C@@H]2Oc3ccc(N(C)C)cc3C(=O)N([C@H](C)CO)C[C@@H]2C)cc1,-,-,.,-,58.7[16.7 µM]
COc1ccc(N=C2S/C(=C\c3ccc(N4CCOCC4)o3)C(=O)N2CCc2c[nH]c3ccccc23)cc1,.,62.1,.,.,.
Cc1cc(CNC(=O)Cn2cc([N+](=O)[O-])cn2)c2ccccc2n1,-,-,-,-,-
COc1ccc2c3c(n(C)c2c1)[C@@H](CO)N(C(=O)Nc1ccc(F)cc1)CC31CCN(Cc2cccnc2)CC1,-,-,.,39,.
